# Test results reported in the supplement of paper PMC11537057.
# Counter-ions that a name gives are not always drawn. In all, about 1,700 compounds went through this assay and about 15 (0.9%) showed activity. Many of the other results were omitted from the sample, so actives are more common in it than they were. Unmarked numbers belong to inactive results.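 The calls were made as follows: active = infection cut by 80% or more with cell growth above 90% in both runs; inactive = the rest.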
# Tested on: HSV-1 strain 17 YFP-ICP4 in A549
# Assay: HSV-1 infection relative to DMSO (ICP4-YFP per H2B-RFP signal); higher = more viral infection (less antiviral activity), active = hit call of the paper
# Conditions: 10 µM; 48 h; MOI: 0.1
# Protocol: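 Selleck FDA-approved library (L1300) screened in duplicate at 10 µM on A549 H2B-mRuby cells in 384-well plates, infected with HSV-1 strain 17 YFP-ICP4 at MOI 0.1 one hour before drug addition. Imaged after 2 days at 37°C. Cell growth (H2B-RFP) and infection (ICP4-YFP) are expressed as % of DMSO-treated wells. Hits: growth >90% and infection <20% of DMSO.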
row,SMILES,HSV-1 infection [%]
1,CO/N=C(\C(=O)N[C@@H]1C(=O)N2C(C(=O)[O-])=C(C[N+]3(C)CCCC3)CS[C@H]12)c1csc(N)n1 [Cefepime Dihydrochloride Monohydrate],98
2,CCCc1nc(C(C)(C)O)c(C(=O)O)n1Cc1ccc(-c2ccccc2-c2nnn[nH]2)cc1 [Olmesartan],114
3,"C[C@H](Nc1ncnc2nc[nH]c12)c1cc2cccc(Cl)c2c(=O)n1-c1ccccc1 [Duvelisib (IPI-145, INK1197)]",69.2
4,CSCC[C@H](NC(=O)[C@H](CC(C)C)NC(=O)[C@H](Cc1c[nH]c2ccccc12)NC(=O)[C@H](CCC(N)=O)NC(=O)[C@@H](NC(=O)[C@H](Cc1ccccc1)NC(=O)[C@H](CC(=O)O)NC(=O)[C@H](CCC(N)=O)NC(=O)[C@H](C)NC(=O)[C@H](CCCNC(=N)N)NC(=O)[C@H](CCCNC(=N)N)NC(=O)[C@H](CO)NC(=O)[C@H](CC(=O)O)NC(=O)[C@H](CC(C)C)NC(=O)[C@H](Cc1ccc(O)cc1)NC(=O)[C@H](CCCCN)NC(=O)[C@H](CO)NC(=O)[C@H](Cc1ccc(O)cc1)NC(=O)[C@H](CC(=O)O)NC(=O)[C@H](CO)NC(=O)[C@@H](NC(=O)[C@H](Cc1ccccc1)NC(=O)[C@@H](NC(=O)CNC(=O)[C@H](CCC(N)=O)NC(=O)[C@H](CO)NC(=O)[C@@H](N)Cc1cnc[nH]1)[C@@H](C)O)[C@@H](C)O)C(C)C)C(=O)N[C@@H](CC(N)=O)C(=O)N[C@H](C(=O)O)[C@@H](C)O [Glucagon HCl],99.3
5,COc1cc(CNC(=O)CCCCC=CC(C)C)ccc1O [Capsaicin(Vanilloid)],86.2
6,"CC1(C)CCC(CN2CCN(c3ccc(C(=O)NS(=O)(=O)c4ccc(NCC5CCOCC5)c([N+](=O)[O-])c4)c(Oc4cnc5[nH]ccc5c4)c3)CC2)=C(c2ccc(Cl)cc2)C1 [Venetoclax (ABT-199, GDC-0199)]",96
7,CC(O)c1ccc(S(=O)(=O)NC(=O)NC2CCCCC2)cc1 (centres undefined) [Hydroxyhexamide],94.9
8,COc1ccc2c(O[C@@H]3C[C@H]4C(=O)N[C@]5(C(=O)NS(=O)(=O)C6CC6)C[C@H]5/C=C\CCCCN(C)C(=O)[C@@H]4C3)cc(-c3nc(C(C)C)cs3)nc2c1C [Simeprevir],84.7
9,COc1cc(C(=O)O)ccc1NC(=O)[C@@H]1N[C@@H](CC(C)(C)C)[C@](C#N)(c2ccc(Cl)cc2F)[C@H]1c1cccc(Cl)c1F [Idasanutlin (RG-7388)],101
